TEAD-YAP block – TEAD-YAP interaction inhibition; HEK-TIYL cells, TEAD-Gal4/YAP UAS-luciferase luminescence; inhibition, % at 9.12 µM; hit rate 1.4% among 640,000; in the data active = inhibition above about 32%;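 also: 0% = median of test compound wells and 100% = reference inhibitor wells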
GPR151 ag – human GPR151 activation; PathHunter beta-arrestin GPR151 cells, luminescence; AID 1508602; hit rate 1% among 650,000; Q8TDV0; activation, % at 11.2 µM; in the data active = activation above about 4.9%;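 also: 0% = median of compound wells and 100% = cells with positive control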
MITF primary – blocks human microphthalmia-associated transcription factor | AlphaScreen MITF homodimerization, bead proximity signal | inhibition, % at 2.6 µM | hit rate 0.91% among 650,000 | AID 1259374; in the data active = inhibition above about 50%;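 also: 0% = vehicle wells with protein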
FBW7 activator – human FBW7 E3 ligase activation, primary screen | AlphaScreen FBW7–phospho-cyclin E peptide binding, activator screen | normalized activity (activation), % at 26.1 µM | hit rate 0.13% among 650,000; in the data active = normalized activity above about 1.9%;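 also: purified mutant Fbw7 with reduced substrate affinity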
GPR151 confirm – human GPR151 activation, confirmation screen; shares compounds with GPR151 ag; activation, % at 11.2 µM; GPR151 PathHunter beta-arrestin cells, luminescence, 90 min; % of EA-reagent control over plate median; AID 1508609; 6,700 tested, under 10 active;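 active = mean percent activation across replicates above the confirmation screen cutoff of 4.91%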
GPR119 ag – activates human GPR119 in a GPR151 counter-screen. GPR119 PathHunter beta-arrestin cells, luminescence, 90 min; 0 = compound-well median, 100 = enzyme-acceptor control. activation, % at 11.2 µM. shares compounds with GPR151 ag. AID 1508611. hit rate 0.3% among 6,700;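 active = mean percent activation in the counterscreen above 29.09%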;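 also: counterscreen on off-target GPR119 to flag nonselective hits from the GPR151 activator screen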
Target sequence (Q8TDV5 whole entry, looked up): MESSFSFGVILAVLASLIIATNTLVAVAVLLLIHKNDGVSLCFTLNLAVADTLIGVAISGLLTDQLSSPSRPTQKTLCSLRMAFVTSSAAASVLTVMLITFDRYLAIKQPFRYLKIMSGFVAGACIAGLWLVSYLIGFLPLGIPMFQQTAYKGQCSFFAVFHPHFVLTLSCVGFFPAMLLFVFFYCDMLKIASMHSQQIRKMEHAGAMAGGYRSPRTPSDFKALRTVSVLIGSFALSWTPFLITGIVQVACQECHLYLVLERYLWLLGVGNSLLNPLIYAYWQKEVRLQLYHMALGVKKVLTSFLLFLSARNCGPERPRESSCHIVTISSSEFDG
Starred values were filed as active, the others as inactive; · = not tested or not shown. Most compounds without a hit are left out; they make up all but 3.5% or so of the library.

SMILES	TEAD-YAP block	GPR151 ag	MITF primary	FBW7 activator	GPR151 confirm	GPR119 ag
COc1cc(CN(CCCN(C)C)CCCN(C)C)ccc1OCc1ccccc1	5	0	35	0	·	·
COc1nc(NCCCN2CCCC2=O)nc(-c2ccc(C(N)=O)cc2)n1	-7	8.5*	25	1	0	-3
Cc1cc(C)cc(-n2cnc3cc(C(=O)NCc4ccc5c(c4)OCO5)ccc32)c1	-3	-1	-16	0	·	·
CCOC(=O)C1C(=O)CC(C)(O)C(C(=O)OCC)C1c1cccnc1 (stereo unspecified)	-9	5.0*	-3	0	0	4
CCOC(=O)C1CCN(C(=O)Cc2c(C(=O)O)[nH]c3ccc(Cl)cc23)CC1	-7	5.3*	6	0	0	-1
OCC1(CCc2ccccc2)CCN(Cc2cnc(N3CCCC3)s2)CC1	-3	6.6*	6	0	-1	-15
COC(=O)C1=C(C)N(C)C(=O)NC1c1ccccc1OC (stereo unspecified)	9	1	11	1	·	·
C#C[C@]1(O)CC[C@H]2[C@@H]3CCC4=CC(=O)CC[C@@H]4[C@H]3CC[C@@]21C	·	0	26	0	·	·
COC(=O)C1=C(C)N=c2s/c(=C/c3ccc(N(C)C)cc3)c(=O)n2C1c1ccc(OC(C)=O)cc1 (stereo unspecified)	-4	1	3	0	·	·
COC(=O)C(Cc1ccccc1)NC(=O)C(Cc1cnc[nH]1)NC(=O)OCc1ccccc1 (stereo unspecified)	-2	5.5*	3	0	1	-1
O=C(NCCCN1CCCC1=O)c1cccc(-c2ccc(C(=O)NC3CC3)cc2)c1	-8	6.1*	14	0	1	-1
COc1cc(/C=C2\SC(NC(C)=O)=NC2=O)cc(OC)c1OC	-7	-1	-13	0	·	·
CCOCCn1ccc2c(OCC(=O)NCCOC)cccc2c1=O	0	14*	8	0	1	2
CC(C)OC(=O)c1ccc(NC(=O)COc2cc(Cl)ccc2Cl)cc1	-2	-1	-4	0	·	·
CCCCOc1ccccc1C=C1C(=O)NC(=S)NC1=O	-7	0	22	0	·	·
CCCCCCOC(=O)c1ccc(OC(=O)c2ccc(-c3ccc(CCC)cn3)cc2)cc1	12	0	0	0	·	·
CC(C)(C)C(=O)NC1(C(F)(F)F)NC(=O)N(c2ccccc2F)C1=O (stereo unspecified)	-1	6.6*	-11	0	1	10
O=C(/C=C/c1cccc(Cl)c1)Nc1ccncc1	-26	24*	1	0	0	-9
Cc1ccc(-c2nnc3sc(NC(=O)CC(C)C)nn23)cc1	5	27*	-1	0	1	4
COCCSc1ccccc1C(=O)Nc1ccccc1C(F)(F)F	2	1	17	0	·	·
COc1ccccc1CC(=O)Nc1ccc(C)cc1C	-2	-2	-13	0	·	·
COc1ccc(/C=C2\C(=O)Nc3ccc(Br)cc32)cc1	-4	-2	32	0	·	·
CCOC(=O)c1c(NC(=O)CC)sc2c1CCCC2	8	5.1*	-6	0	0	2
CCN(CC)C(=O)c1ccc2c(=O)n(-c3ccc(F)cc3)c(=S)[nH]c2c1	17	5.0*	-15	0	0	-18
COc1ccc2ccccc2c1/C=C(\C#N)c1ccccn1	-10	5.2*	0	0	0	10
SMILES	TEAD-YAP block	GPR151 ag	MITF primary	FBW7 activator	GPR151 confirm	GPR119 ag
Cc1ccccc1N/C(N)=N/c1nc(C(F)(F)F)cc(=O)[nH]1	4	8.2*	11	0	1	8
CCOC(=O)N1CCN(C(=O)CN(c2ccc(Cl)c(C(F)(F)F)c2)S(=O)(=O)c2ccc(C)cc2)CC1	6	1	11	0	·	·
O=C(NCCN1CCOCC1)c1cccc(-n2ncc3cc(Nc4ccccc4Cl)ccc32)c1	11	-1	5	0	·	·
O=C(CN1CC(=O)N2CCCC2C1=O)NCCc1ccc(Cl)cc1 (stereo unspecified)	-3	7.8*	-2	0	-1	-2
COC(=O)C(NS(=O)(=O)c1ccc([N+](=O)[O-])cc1)c1ccccc1 (stereo unspecified)	9	9.3*	-2	0	0	3
COc1cccc(-c2ccc(=O)n(CC(=O)Nc3ccc(Cl)c(C(F)(F)F)c3)n2)c1	-2	18*	-7	0	1	-1
COc1ccc(Br)cc1/C=C1/C(=O)N(C)C(=S)N1C	4	1	2	0	·	·
O=C(CC1S\C(=N/N=C/C=C/c2ccccc2)NC1=O)Nc1ccccc1F (stereo unspecified)	1	7.8*	-11	0	1	-3
Cc1onc(-c2ccccc2Cl)c1C1=N/C(=C\c2ccc(Cl)cc2Cl)C(=O)O1	7	4	2	0	·	·
O=C(NCCCN1CCOCC1)c1cc(S(=O)(=O)N2CCOCC2)ccc1Sc1ccc(Br)cc1	-8	5.6*	-5	0	-1	5
CC1(C)OC(=O)C(Cc2ccccc2)(Cc2ccccc2)C(=O)O1	-2	0	19	1	·	·
O=C(Nc1ccc2oc(-c3ccc(I)cc3)nc2c1)c1ccc2c(c1)OCCO2	-17	-1	-10	0	·	·
CC(=O)Nc1ccc(Nc2cc(C)nc(Nc3ccc(C(F)(F)F)cc3)n2)cc1	16	5.3*	2	0	0	12
O=C(COc1ccc(F)cc1)Nc1nccs1	-16	-8	7	-1	·	·
OCCNCCCCOc1ccc(OCc2ccccc2)cc1	6	6.2*	5	0	0	-18
Cc1nc(SCC(O)CCl)c([N+](=O)[O-])[nH]1 (stereo unspecified)	-3	8.5*	2	0	0	1
CCOC(=O)C1=C(c2ccccc2)NC(=O)NC1c1ccccc1F (stereo unspecified)	-7	0	-7	0	·	·
O=C(O)c1ccc(-c2cnc3ccc(NCc4ccc5c(c4)OCO5)nn23)cc1	-3	-1	-16	0	·	·
COC(=O)CN(c1ccc(I)cc1)S(=O)(=O)c1ccccc1	1	0	3	0	·	·
COc1ccccc1C(=O)NCC(=O)N/N=C(\CCC(=O)O)c1ccccc1	9	0	6	0	·	·
Cc1ccc(-n2ncc3c(NCc4cccnc4)ncnc32)c(C)c1	2	8.5*	6	0	-1	-3
Clc1ccccc1CN1CCN(c2ncccn2)CC1	-4	0	21	0	·	·
CCCn1nnnc1SCC(=O)Nc1cccc(NC(C)=O)c1	-3	5.2*	-8	0	2	7
Cc1oc(C2CC2)cc1C(=O)N1CCC(c2c(S(C)(=O)=O)cnc3ncnn23)CC1	-2	-1	-13	0	·	·
COc1ccc(CCNC(=O)c2cccc(Nc3nc4ccccc4n3C)n2)cc1	12	7.8*	39	0	-1	-16
Cn1c(=O)c2c(nc(Cl)n2Cc2ccc(Cl)cc2)n(C)c1=O	-7	10*	7	0	0	3

Compound activity from PubChem.
